# The entries come from a sample that favours hits as a whole.
# Tg IFNy HTS: T. gondii growth inhibition with IFN-gamma, primary screen, cell-based | Toxoplasma gondii growth in IFN-gamma-treated host cells; stronger effect = lower value | activity change, negative = inhibition, % (test concentration not listed) | hit rate 3.8% among 69,000 | AID 1259416, 2018; in the data active = activity change below about -70%, passing the limit was not always enough;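 also: host cells are HeLa cells infected with Toxoplasma gondii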
# An asterisk follows results filed as active; i = inactive; ! = a repeat was not active.
SMILES,Tg IFNy HTS
CN(C)CCNC(=O)c1cc2n(n1)CCCN(C(=O)Nc1ccccc1)C2,1.6
Cn1cnc(S(=O)(=O)N2CCC3(CC(Nc4cccc(F)c4)CO3)C2)c1 (configuration not stated),7.3
O=C(Nc1ccc2c(c1)OCO2)C1CCN(C(=O)c2ccc(Cl)cc2Cl)CC1,-69.4
O=C(c1ccccn1)N1C[C@@H]2[C@H](c3ccccc31)[C@H](CO)N2C(=O)Nc1ccccc1Cl,-5.6
Cc1n[nH]c(C)c1N=Nc1cc(Cl)cc(Cl)c1,-91.6*
Cc1onc(-c2ccccc2)c1C(=O)Nc1cccnc1,23.5
O=C(NC(Cc1cc(=O)[nH]c(-c2ccncc2)n1)c1ccc(F)cc1)C1CCCC1 (configuration not stated),2.8
CCOc1cc2c(cc1OCC)C(c1ccccc1)N(c1ccc(C(=O)O)cc1)C(=O)C2 (configuration not stated),-16.2
O=C(CN1CCOc2ccccc2C1)N1Cc2cnn(CCO)c2C1,110.4
COc1ccccc1N1CCN(C(=O)c2cc3cccnc3n(Cc3ccc(Cl)cc3)c2=O)CC1,-14.5
FC(F)(F)c1cc2[nH]c(=S)[nH]c2cc1Cl,-92.9*
COc1ccc(-c2noc(CC(=O)NCc3ccccc3)c2-c2ccc(OC)cc2)cc1,-62.1
O=c1oc(COc2ccc(Cl)cc2Cl)nc2ccccc12,459.2
C[C@]12CCC3c4ccc(OS(=O)(=O)O)cc4CCC3C1CC[C@H]2O (some centres not stated),9.0
C#C[C@]1(O)CCC2C3CCc4cc(O)ccc4C3CC[C@@]21C (some centres not stated),-77.4*
C[C@H]1CCCCO[C@H](CN(C)Cc2ccncc2)[C@@H](C)CN([C@@H](C)CO)C(=O)c2cc(NS(=O)(=O)c3ccc(Cl)cc3)ccc2O1,-47.5
CCOc1cccc(C2c3[nH]c4ccccc4c3CCN2C(=O)c2ccccc2F)c1 (configuration not stated),-64.5
O=C(c1ccccc1)N1CCN(C(=O)c2ccccc2)CC1,-9.7
CC(C)CCN1C(=O)N(CC(C)C)C(=O)C12CCN(C1Cc3ccccc3C1)CC2,21.6
Oc1cc(-c2cccc(Cl)c2)cc2c1OCCN(Cc1cscn1)C2,-23.1
Cc1cc(N2CCCN(Cc3cnc(-c4ccccn4)nc3)CC2)ccn1,3.7
Cc1ccc(Nc2nc(N)nc(CSc3nc4ccccc4s3)n2)cc1,-64.3
Cc1nc(CN)cc(N2CCC(O)(c3cccc(C(F)(F)F)c3)CC2)n1,-4.4
Cc1cc2c(cc3c(=O)n(CCC#N)nc(C)n32)s1,-90.5*
CCOc1cccc(C2c3[nH]c4ccccc4c3CCN2C(=O)C2CC2)c1 (configuration not stated),i
SMILES,Tg IFNy HTS
COc1ccccc1-n1cc(C(=O)NCCc2n[nH]c3c2CCCC3)cn1,6.2
COc1ccccc1CC(=O)Nc1ccc(-c2nc(Cn3nc(C)cc3C)c(C)o2)cc1,-80.0*
CCCC#Cc1ccc([C@H]2[C@@H](CO)N3C(=O)CN(C(=O)Nc4cccc(F)c4)C[C@H]23)cc1,-19.6
C=CCC(=O)N(C)CCSc1ccc(C)cc1,9.7
Cc1ccc(CNC(=O)c2cncc(NS(=O)(=O)c3ccc(C)cc3)c2)cc1,9.1
CCNC(=O)c1ccc(N2CCN(Cc3ccc4c(c3)OCCO4)CC2)nc1,-2.8
COc1cccc(NC(=O)c2cc(-c3ccn(C)n3)n3ccccc23)c1,-63.3
Cc1c(C(=O)N2CCC(C)CC2)oc2ccc3c(c12)C(=O)CC1(CCCCCC1)O3,-110.4*
COc1cc(/C=C/C2=NNC(=O)CC2)cc(OC)c1OC,-97.4*
O=C(c1ccc(Br)cc1)N1CCc2c([nH]c3ccccc23)C1c1ccc(Cl)cc1 (configuration not stated),-94.9*
CCOc1ncccc1-c1nc(C)cc(NC)n1,7.1
Cn1c(Cc2nn(C)c(=O)c3ccccc23)nnc1SCc1ccc(Cl)cc1Cl,1.6
Cc1nccc(-c2cccc(-n3ccnc3C(C)C)c2)n1,-8.3
CC(C)n1cnc2c(NCC3CC3)nc(C3CCN(C(=O)c4cccc(F)c4F)CC3)cc21,-38.6
CCOC1C2CCC1N(C(=O)c1cn(C)c3ccccc13)CCO2 (configuration not stated),-4.8
Cc1nc2cc(-c3ccn[nH]3)ccc2s1,104.6
C=C(C)CN1CCN(Cc2cn[nH]c2C(C)(C)C)CC1,25.5

# Screening results deposited in PubChem by Broad Institute.
